Experimental data reported in PubChem BioAssay (NCATS).
Results filed as inconclusive are left out. A number with no mark means an inactive call. Activity calls are given as the source filed them. Calls follow the shape of the dose curve; as a rule, active = well fitted inhibition curve with a large enough effect; inconclusive = small, poorly fitted or top-dose-only effect; inactive = flat fitted curve, though single readings scatter. Where a SMILES comes first, the peptide text is derived from it. [ ]: non-standard residue; d: D form. The star is where a group is joined. AFC = O=c1cc(C(F)(F)F)c2ccc(N*)cc2o1; 2Abz = Nc1ccccc1C(=O)O

What follows are molecules tested against Glutathione peroxidase 1 (Homo sapiens) (UniProt P07203) (assay: Primary qHTS Assay for Inhibitors of Recombinant Selenoprotein Glutathione Peroxidase 1 (GPX1) (AID 1845191; also: nearly all actives have a fitted effect of over 65% in size)). Settings: recombinant GPX1, GR-coupled NADPH fluorescence, 15 min; series mostly up to 48.8 µM; activity, negative = inhibition: at the top concentration.
Sequence of Glutathione peroxidase 1 (Homo sapiens) (P07203 whole entry, looked up): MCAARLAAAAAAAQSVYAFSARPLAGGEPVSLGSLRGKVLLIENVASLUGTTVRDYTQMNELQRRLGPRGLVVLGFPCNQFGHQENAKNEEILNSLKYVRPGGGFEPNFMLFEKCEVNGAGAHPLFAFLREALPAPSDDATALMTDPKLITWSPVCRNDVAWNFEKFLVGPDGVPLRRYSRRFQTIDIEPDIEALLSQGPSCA
Procedure, shortened: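 Recombinant GPX1 (10 nM final) was preincubated with compound for 30 min at room temperature, then reacted with 1 mM GSH, 0.5 mM CHP, 0.5 mM NADPH and 100 nM glutathione reductase; NADPH fluorescence (340/450 nm) was read at 0 and 15 min.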
% is scaled to controls: 0 for no effect and ±100 for the full control effect; potency is read from the fitted curve at half-maximal effect.

| Structure (SMILES) | outcome | activity, negative = inhibition | Potency |
| --- | --- | --- | --- |
| CCC(C)C(=O)O[C@@H]1[C@@H](O)[C@@H](O[C@H]2O[C@H](CO)[C@@H](O)[C@H](O)[C@H]2O)O[C@H](CO)[C@H]1O (some centres undefined) | inactive [at 27.7 µM] | – | – |
| COc1cc(/C=C/C(=O)OC[C@H]2O[C@H](O[C@]3(CO)O[C@H](CO)[C@@H](O)[C@@H]3O)[C@H](O)[C@@H](O)[C@@H]2O)cc(OC)c1O | – | -14.7% [at 27.7 µM] | – |
| CC1(C)CC2C(C1)C1(C)CCC13OC3(CO)C2O (centres undefined) | inactive | – | – |
| CCC(C)C1NC(=O)C2CCCN2C(=O)C(C(C)C)NC(=O)c2ccccc2NC(=O)C(Cc2ccc(O)cc2)NC(=O)C(C)NC(=O)C(C(C)O)NC1=O (centres undefined) (cyclo([2Abz]VPITAY); configuration not given here) | – | -7.42% [at 15.3 µM] | – |
| CC(=O)N[C@@H](CC(C)C)C(=O)N[C@@H](CCC(=O)O)C(=O)N[C@@H](CCC(=O)O)C(=O)N[C@@H](CC(=O)O)C(=O)Nc1ccc2c(C(F)(F)F)cc(=O)oc2c1 (Ac-LEED-{AFC}) | – | – | 22.7 µM (active) |
| COc1c(C(CC(C)C)OC(C)=O)ccc(Oc2c(O)cc(C)cc2/C=C/C(C)=O)c1C(=O)O (centres undefined) | – | -0.0458% [at 27.7 µM] | – |
| CO[C@H]1C=C2C(CC[C@H](O[C@@H]3O[C@H](CO)[C@@H](O)[C@@H](O)[C@H]3O)C2(C)C)[C@]2(C)CC[C@]3(C)C([C@H](C)C(O)C(C=C(C)C)O[C@@H]4O[C@H](CO)[C@@H](O)[C@@H](O)[C@H]4O)CC[C@@]3(C)C12 (some centres undefined) | inactive [at 15.3 µM] | – | – |
| C[C@]1(O)CC[C@@H]2C(C(=O)O)=CO[C@@H](O[C@@H]3O[C@H](COC(=O)c4ccc(O)cc4)[C@@H](O)[C@H](O)[C@H]3O)[C@@H]21 | inactive [at 27.7 µM] | – | – |
| C=C1C[C@]23C[C@H]1CC[C@H]2[C@@]12C=C[C@H](O)[C@@](C)(C(=O)O1)[C@H]2[C@@H]3C(=O)O | inactive [at 27.7 µM] | – | – |
| CO[C@H](C(=O)[C@@H](O)[C@@H](C)O)C1Cc2cc3cc(O[C@H]4C[C@@H](O[C@H]5C[C@@H](O)[C@H](O)[C@@H](C)O5)[C@@H](O)[C@@H](C)O4)c(C)c(O)c3c(O)c2C(=O)[C@H]1O[C@H]1C[C@@H](O[C@H]2C[C@@H](O[C@H]3C[C@](C)(O)[C@H](O)[C@@H](C)O3)[C@H](O)[C@@H](C)O2)[C@H](O)[C@@H](C)O1 (some centres undefined) | – | 4.52% | – |
| CC(C)CNC(=O)/C=C/CCCCc1ccc2c(c1)OCO2 | – | -14% [at 27.7 µM] | – |
| O=C(O)C[C@H]1CCC(=O)[C@@H]1C/C=C\CCOC1OC(CO)C(O)C(O)C1O (some centres undefined) | – | -9.52% [at 27.7 µM] | – |
| COC(=O)C1=CO[C@@H](O[C@@H]2O[C@H](CO[C@@H]3O[C@H](COC(=O)/C=C/c4ccc(O)cc4)[C@@H](O)[C@H](O)[C@H]3O)[C@@H](O)[C@H](O)[C@H]2O)[C@@H]2C(CO)=CC[C@H]12 | – | 2.15% [at 15.3 µM] | – |
| COC(=O)c1cc(CN2CCN(C(=N)N)CC2)cc(C(=O)N2CCN(C(=O)c3ccc(C(=N)N)cc3)CC2)c1 | inactive | – | – |
| C[C@@H]1[C@H](O)[C@@H](C)/C=C/C=C\C=C\C=C\C=C\C=C\C=C\[C@H](O[C@@H]2O[C@H](C)[C@@H](O)[C@H](N)[C@@H]2O)C[C@@H]2O[C@](O)(C[C@@H](O)C[C@@H](O)[C@H](O)CC[C@@H](O)C[C@@H](O)CC(=O)O[C@H]1C)C[C@H](O)[C@H]2C(=O)O (stereo in doubt) | – | -16% | – |
| COC(=O)C12C(=O)C(C)=C(O)C1(C)C(C)=CC1C34CCC(OC3=O)C(C)(C)C4CCC12C (centres undefined) | inactive [at 27.7 µM] | – | – |
| CC1=C2C(=O)O[C@@H](c3ccoc3)[C@]2(C)CCC1 | – | – | inactive |
| C=C1CC[C@@H]2[C@](C)(CO)[C@H](O)CC[C@@]2(C)[C@@H]1C/C=C1/C(=O)OC[C@H]1O | – | 3.34% | – |
| CC1(C)C(C=C(Cl)Cl)C1C(=O)OCc1cccc(Oc2ccccc2)c1 (centres undefined) | – | -3.84% | – |
| CC[C@H]1OC(=O)[C@H](C)[C@@H](O[C@H]2C[C@@](C)(OC)[C@@H](O)[C@H](C)O2)[C@H](C)[C@@H](O[C@@H]2O[C@H](C)C[C@H](N(C)C)[C@H]2O)[C@@](C)(O)C[C@@H](C)[C@@H]2N[C@@H](COCCOC)OC([C@H]2C)[C@]1(C)O | inactive | – | – |

| Structure (SMILES) | outcome | activity, negative = inhibition | Potency |
| --- | --- | --- | --- |
| O=C(OCc1cccc(O)c1O[C@@H]1O[C@H](CO)[C@@H](O)[C@H](O)[C@H]1O)C1(O)C(=O)C2C=CC1C1C=CC(=O)C(O)(C(=O)OCc3cccc(O)c3O[C@@H]3O[C@H](CO)[C@@H](O)[C@H](O)[C@H]3O)C21 (some centres undefined) | inactive [at 15.3 µM] | – | – |
| O=C1NCc2nc3ccccc3c(=O)n2C1Cc1c[nH]c2ccccc12 (centres undefined) | – | -9.75% [at 27.7 µM] | – |
| CC(=O)OC[C@@]12[C@@H](OC(C)=O)C[C@@H](C)[C@](C)([C@@H]3C[C@H]4C=CO[C@H]4O3)[C@H]1CCC[C@]21CO1 | inactive [at 27.7 µM] | – | – |
| COC(=O)C1(Cc2ccc(O)cc2)OC(=O)C(OC)=C1c1ccc(O)cc1 (centres undefined) | inactive [at 27.7 µM] | – | – |
| O=C(/C=C/c1ccc(O)c(O)c1)OCc1ccccc1O[C@@H]1O[C@H](CO)[C@@H](O)[C@H](O)[C@H]1O | – | -4.7% [at 27.7 µM] | – |
| CC1[C@@H](O)[C@@H](O)C2[C@]3(C)C(C[C@H]4OC(=O)[C@H](O)[C@]1(O)[C@@]24C)C(C)(O)C[C@H](O)[C@H]3O (some centres undefined) | inactive [at 27.7 µM] | – | – |
| COC1CCCC/C(C)=C/C2C=C(C)C(C)C3C(CC(C)C)NC(=O)C23C(=O)C1 (centres undefined) | – | -16.4% [at 27.7 µM] | – |
| O=C(NCc1ccc(OC(F)(F)F)cc1)C1c2ccccc2C(=O)N1C1CCOCC1 (centres undefined) | inactive | – | – |
| CC(=C/C(=O)O)/C=C/[C@]1(O)[C@@]2(C)CO[C@]1(C)C[C@H](O[C@@H]1O[C@H](CO)[C@@H](O)[C@H](O)[C@H]1O)C2 | inactive [at 27.7 µM] | – | – |
| CC(C(=O)O)C1CCC2(C)C3C(=O)C=C4C(CCC(=O)C4(C)C)C3(C)CCC12C (centres undefined) | inactive [at 27.7 µM] | – | – |
| CC(C)C(C#N)O[C@@H]1O[C@H](CO[C@@H]2OC[C@](O)(CO)[C@H]2O)[C@@H](O)[C@H](O)[C@H]1O (some centres undefined) | – | -4.41% [at 27.7 µM] | – |
| O=C(O[C@H]1[C@@H]2C=CO[C@@H](O[C@@H]3O[C@H](CO)[C@@H](O)[C@H](O)[C@H]3O)[C@@H]2[C@@]2(CO)O[C@@H]12)c1ccc(O)c(O)c1 | – | -4.67% [at 27.7 µM] | – |
| NC(=O)[C@H]1CCCCc2c1[nH]c1ccc(Cl)cc21 | – | -2.07% [at 27.7 µM] | – |
| CC1(C)C(O)CCC2(C)C1C(O)C=C1COC(=O)C12O (centres undefined) | inactive | – | – |
| C=CCc1ccc(O[C@@H]2O[C@H](CO[C@@H]3O[C@@H](C)[C@H](O)[C@@H](O)[C@H]3O)[C@@H](O)[C@H](O)[C@H]2O)cc1 | – | -11.8% [at 27.7 µM] | – |
| CC1(C)CCC[C@@]2(C)[C@H]1[C@H](O)C=C1COC(=O)[C@@]12O | – | 1.37% | – |
| Cc1ccc(Sc2cncc3sc(C(N)=O)cc23)cc1 | – | -2.75% | – |
| Cc1ncc([N+](=O)[O-])n1CC(O)CN1CCOCC1 (centres undefined) | – | 0.825% | – |
| CC1CCC2(O1)C(C)(C)CC(O[C@@H]1O[C@H](CO[C@@H]3OC[C@](O)(CO)[C@H]3O)[C@@H](O)[C@H](O)[C@H]1O)CC2(C)O (some centres undefined) | – | -9.57% [at 27.7 µM] | – |
